This note sets out measurements from a collection of fitness landscapes (doi:10.1016/j.celrep.2020.107928).

The full ranking holds about 81,000 sequences; the median of “one-hybrid fitness for binding parS DNA” is about -0.17, and the highest 2% start at about 0.51. This excerpt belongs to a sample that is enriched for the highest values. Where only a bound is given, the exact number is not on record here.

The chains are these.
B1: Caulobacter ParB omega fusion; a variant is named by its letters at X, in order, B8GW30 (parent)
chain: MESVVVGEPGMSEGRRGLGRGLSALLGEVDAAPAQAPGEQLGGSREAPIEILQRNPDQPRRTFREEDLEDLSNSIREKGVLQPILVRPSPDTAGEYQIVAGERAWRAAQRAGLKTVPIMVRELDDLAVLEIGIIENVQRADLNVLEEALSYKVLMEKFERTQENIAQTIGKSXSHVANXMRLLXLPDEVQSYLVSGELTAXHARAIAAAADPVALAKQIIEGGLSVRETEALARKAPNLSAGKSKGGRPPRVKDTDTQALESDLSSVLGLDVSIDHRGSTGTLTITYATLEQLDDLCNRLTRGI

The variants in the experiment derive from B1. Briefly: one-hybrid fitness for binding parS DNA (scaled: cognate 1, non-cognate 0); higher = stronger binding. The conditions noted are these: with parS DNA site. The method, boiled down: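 Bacterial one-hybrid selection in E. coli USO rpoZ- hisB- pyrF- with a HIS3 reporter carrying the site 19 bp from the promoter, screening Caulobacter ParB libraries with four specificity codons randomised (NNS). Cells grew 48 hours at 37°C on M9-minus-histidine plus 0.1 mM IPTG and 5 mM 3-AT. Plasmids before and after selection were Illumina-sequenced, three replicate libraries pooled, and variants under 10 reads dropped. Fitness is the log change in variant-to-wild-type read ratio, rescaled to cognate 1, non-cognate 0.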
Take QTTK: the “one-hybrid fitness for binding parS DNA” value is no more than 0.2.
As to EMYT, the “one-hybrid fitness for binding parS DNA” value is no more than 0.2.
To YMPG belongs no more than 0.2; to QGVI, no more than 0.2.
With THDM the figure was no more than 0.2.
To QTRR belongs no more than 0.2; to WHQG, no more than 0.2; to HQDG, no more than 0.2.
As to SMLR, the “one-hybrid fitness for binding parS DNA” value was no more than 0.2.
With LTRA the figure was no more than 0.2.
With KPYW the figure was no more than 0.2.
To DMSV belongs no more than 0.2; to RTYN, 0.424.
In the case of RTLP, the “one-hybrid fitness for binding parS DNA” value was no more than 0.2.
With RTYH the figure was 0.266; with RTSC, 0.969.
RTLH: the “one-hybrid fitness for binding parS DNA” value amounted to 0.232.
With RTYC the figure was 0.982.
With RTSP the figure was no more than 0.2; with RTSH, no more than 0.2.
Consider RTLC, for which the “one-hybrid fitness for binding parS DNA” value came out at 0.982.
With CTCV the figure was no more than 0.2; with NAVT, no more than 0.2.
For MEVR, the “one-hybrid fitness for binding parS DNA” value was no more than 0.2.
For QGIP, the “one-hybrid fitness for binding parS DNA” value was no more than 0.2.
With IPHS the figure was no more than 0.2; with RCLH, 0.258.
With RSLS the figure was 1.01; with RSLN, 0.443; with RSLD, no more than 0.2.
As to RPLS, the “one-hybrid fitness for binding parS DNA” value is no more than 0.2.
RCLS: the “one-hybrid fitness for binding parS DNA” value came out at 1.04.
For TPGP, the “one-hybrid fitness for binding parS DNA” value was no more than 0.2.
To ASSQ belongs no more than 0.2.
Take LTSY: the “one-hybrid fitness for binding parS DNA” value was no more than 0.2.
To PADA belongs no more than 0.2; to RMVS, 1.04; to RMVD, no more than 0.2.
To RMVN belongs 0.422.
To RMKS belongs 0.832; to RMKN, 0.432.
Take RMKH: the “one-hybrid fitness for binding parS DNA” value stood at 0.24.
Regarding LRAY, the “one-hybrid fitness for binding parS DNA” value was no more than 0.2.
To TDIK belongs no more than 0.2; to RAKF, 0.385; to WVHG, no more than 0.2.
With RCEL the figure was no more than 0.2; with THTA, no more than 0.2; with PWVT, no more than 0.2.
With RVMH, the “one-hybrid fitness for binding parS DNA” value was no more than 0.2.
Take RVMY: the “one-hybrid fitness for binding parS DNA” value is 0.455.
To RVMP belongs no more than 0.2; to RVML, no more than 0.2.
With RVMG the figure was 0.971.
With RVMN the figure was 0.388; with RVMF, 0.243.
Consider RVMT, for which the “one-hybrid fitness for binding parS DNA” value was 0.885.
With RVMC the figure was 0.95; with RVMM, 0.287.
With RVMS the figure was 0.997; with RVMD, no more than 0.2; with KMVW, no more than 0.2.
To WMRR belongs no more than 0.2.
Turning to ALEF, the “one-hybrid fitness for binding parS DNA” value is no more than 0.2.
To ADCS belongs no more than 0.2; to VPDS, no more than 0.2.
With RAVA the figure was 0.542; with RAKA, 0.737; with AAKA, no more than 0.2.
With VWKI the figure was no more than 0.2; with LDDF, no more than 0.2; with NYLA, no more than 0.2.
On to NYSA, for which the “one-hybrid fitness for binding parS DNA” value is no more than 0.2.
To DYKA belongs no more than 0.2; to RYVA, 0.508; to RYLA, 0.608.
With EYSA the figure was no more than 0.2.
As for RYSA, the “one-hybrid fitness for binding parS DNA” value stood at 0.535.
On to RYKA, for which the “one-hybrid fitness for binding parS DNA” value was 0.793.
With RYWA the figure was 0.554.
With LTIQ the figure was no more than 0.2; with LMSQ, no more than 0.2.
With GCEC the figure was no more than 0.2.
With QYSE, the “one-hybrid fitness for binding parS DNA” value is no more than 0.2.
With MSRC the figure was no more than 0.2.
To RYIA belongs 0.496; to SYQA, no more than 0.2.
To RYGA belongs 0.539.
Turning to SYGA, the “one-hybrid fitness for binding parS DNA” value is no more than 0.2.
With RYRA the figure was 0.727.
With RYHA the figure was 0.545.
With PYQA the figure was no more than 0.2; with NYRA, no more than 0.2; with RYQA, 0.562.
In the case of AYGA, the “one-hybrid fitness for binding parS DNA” value is no more than 0.2.
To KHQR belongs no more than 0.2; to QHCK, no more than 0.2; to PRPC, no more than 0.2.
To YWNN belongs no more than 0.2; to YYMS, no more than 0.2; to ILCT, no more than 0.2.
Consider TTSA, for which the “one-hybrid fitness for binding parS DNA” value is no more than 0.2.
With RYCA the figure was 0.46; with RYPA, 0.212; with RYYA, 0.522.
With TDNY the figure was no more than 0.2; with RGDN, no more than 0.2.
With RGNP the figure was no more than 0.2.
In the case of RGND, the “one-hybrid fitness for binding parS DNA” value is no more than 0.2.
To RGNS belongs 0.862; to RGDS, 0.551; to RGDP, no more than 0.2.
Turning to NNTG, the “one-hybrid fitness for binding parS DNA” value was no more than 0.2.
With LAFI the figure was no more than 0.2; with TKPY, no more than 0.2; with ASRG, no more than 0.2.
With TAAN the figure was no more than 0.2; with VRSP, no more than 0.2.
With TLKS the figure was no more than 0.2; with RIIS, 0.994; with RIPS, 0.812.
Regarding RIIP, the “one-hybrid fitness for binding parS DNA” value was no more than 0.2.
To RIPD belongs no more than 0.2; to RIID, no more than 0.2; to RIPH, no more than 0.2.
To QKRS belongs no more than 0.2.
To YTMT belongs no more than 0.2; to HPWL, no more than 0.2.
Turning to RNVQ, the “one-hybrid fitness for binding parS DNA” value is no more than 0.2.
To RNVG belongs 0.619; to RNKK, no more than 0.2; to RNVK, no more than 0.2.
On to RNKQ, for which the “one-hybrid fitness for binding parS DNA” value was no more than 0.2.
To RNKG belongs 0.941; to MYPT, no more than 0.2.
To REFV belongs no more than 0.2; to RNMD, no more than 0.2; to RNML, no more than 0.2.
To RNMG belongs 0.819; to RNMS, 0.868; to RNMT, 0.678.
As for RNMK, the “one-hybrid fitness for binding parS DNA” value is no more than 0.2.
In the case of RNMP, the “one-hybrid fitness for binding parS DNA” value is no more than 0.2.
On to RNMH, for which the “one-hybrid fitness for binding parS DNA” value was no more than 0.2.
To RNMN belongs 0.299; to RNMF, no more than 0.2; to RNMC, 0.745.
With RNMY the figure was 0.325; with GRCA, no more than 0.2.
Regarding PERA, the “one-hybrid fitness for binding parS DNA” value is no more than 0.2.
To TDEN belongs no more than 0.2; to YRHT, no more than 0.2.
VWAT: the “one-hybrid fitness for binding parS DNA” value is no more than 0.2.
To VNSR belongs no more than 0.2; to FTWC, no more than 0.2.
For the variant RYFT, the “one-hybrid fitness for binding parS DNA” value was determined as 0.792.
Take RYFF: the “one-hybrid fitness for binding parS DNA” value turned out to be 0.256.
To RYAT belongs 0.899; to RYAN, 0.387.
To RYFD belongs no more than 0.2; to RYAD, no more than 0.2.
To NHVC belongs no more than 0.2.
Regarding AYMK, the “one-hybrid fitness for binding parS DNA” value was no more than 0.2.
With PDKP the figure was no more than 0.2.
Turning to YYNR, the “one-hybrid fitness for binding parS DNA” value was no more than 0.2.
With TQLI the figure was no more than 0.2.
With KLHC the figure was no more than 0.2; with YNTM, no more than 0.2.
To RHNI belongs no more than 0.2; to RKVH, no more than 0.2.
Turning to RKVS, the “one-hybrid fitness for binding parS DNA” value came out at 0.967.
With RKVN the figure was 0.36; with RKKN, 0.356.
Regarding RKKH, the “one-hybrid fitness for binding parS DNA” value is 0.317.
For RKKS, the “one-hybrid fitness for binding parS DNA” value stood at 0.69.
With QPGI the figure was no more than 0.2; with QTTR, no more than 0.2.
To DASR belongs no more than 0.2; to WTNT, no more than 0.2.
To MFKT belongs no more than 0.2; to CHQS, no more than 0.2; to PYYS, no more than 0.2.
On to RHNT, for which the “one-hybrid fitness for binding parS DNA” value was found to be 0.857.
With RHDT the figure was 0.791.
With RHNQ the figure was no more than 0.2; with RHDR, no more than 0.2.
To RHNE belongs no more than 0.2.
As to RHDK, the “one-hybrid fitness for binding parS DNA” value is no more than 0.2.
With TAQY the figure was no more than 0.2.
To WPVT belongs no more than 0.2.
With QWVG the figure was no more than 0.2.
YAIL: the “one-hybrid fitness for binding parS DNA” value was no more than 0.2.
To KTMW belongs no more than 0.2.
With TMYG the figure was no more than 0.2; with RLVM, 0.295; with RLVC, 0.962.
To RLKM belongs 0.399; to RLKQ, no more than 0.2.
Regarding RLVR, the “one-hybrid fitness for binding parS DNA” value is no more than 0.2.
With RLKC the figure was 0.835.
